# In PubChem BioAssay (NCATS):
# Results filed as inconclusive are left out. A call without a number means that no potency is given here. Activity calls are given as the source filed them. Calls come from the whole dose curve; as a rule, active = well fitted inhibition curve with a large enough effect; inconclusive = small, poorly fitted or top-dose-only effect; inactive = flat fitted curve, though single readings scatter.
# System: astro (control astrocytes)
# Experiment: Drug repurposing screens with cells derived from glioblastoma tumor samples (AID 1345199); note: nearly all actives have a fitted effect of over 40% in size
# Settings: viability, ATP luminescence, 48 h; series mostly up to 45.9 µM
# In short: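 Four patient lines of CD133+ GBM neurospheres were screened at several concentrations; hits were retested in those lines plus three slower-growing GBM lines, using 48-hour treatment and ATP-based viability.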
# Potency is the fitted concentration of half-maximal effect.
row,SMILES,Potency
1,CCN(CC)C(=O)N[C@@H]1C=C2c3cccc4[nH]cc(c34)C[C@@H]2N(C)C1,inactive
2,NCC1(CC(=O)O)CCCCC1,inactive
3,CC(C)(N)Cc1ccc(Cl)cc1,inactive
4,Fc1ccc(C(OCCN2CCN(CCCc3ccccc3)CC2)c2ccc(F)cc2)cc1,22.4 µM (active)
5,c1ccc(C2CC2)c(OCC2=NCCN2)c1,inactive
6,Cc1ccc2c(c1)C1CN(C)CCC1N2 (centres undefined),inactive
7,CC1OC(C)OC(C)O1 (centres undefined),inactive
8,O=C(NC(O)C(Cl)(Cl)Cl)NC(O)C(Cl)(Cl)Cl (centres undefined),inactive
9,NCC(CC(=O)O)c1ccc(Cl)cc1 (centres undefined),inactive
10,CN(C)[C@@H]1C(=O)C(C(N)=O)=C(O)[C@@]2(O)C(=O)C3=C(O)c4c(O)cccc4[C@@](C)(O)[C@H]3C[C@@H]12,inactive
11,O=C1CC[C@@]2(O)[C@H]3Cc4ccc(O)c5c4[C@@]2(CCN3CC2CC2)[C@H]1O5,inactive
12,Cc1ccc(-c2nc3ccc(C)cn3c2CC(=O)N(C)C)cc1,inactive
13,CCCC1CCCCN1 (centres undefined),inactive
14,C=C1C[C@@H]2[C@H](CC[C@]3(C)C(=O)CC[C@@H]23)[C@@]2(C)C=CC(=O)C=C12,inactive
15,CCN(CC)CCN1C(=O)CN=C(c2ccccc2F)c2cc(Cl)ccc21,inactive
16,NP(N)(=O)NC(=O)c1ccc(F)cc1,inactive
17,CCN(C(C)=O)c1cccc(-c2ccnc3c(C#N)cnn23)c1,inactive
18,C#CCN(C)[C@H](C)Cc1ccccc1,inactive
19,CCCN1CCC[C@@H]2Cc3nc(N)ncc3C[C@H]21,inactive
20,CC(C)NCC(O)c1ccccc1Cl (centres undefined),inactive
21,NN=C(N)N,inactive
22,CO[C@]12CC[C@@]3(C[C@@H]1[C@](C)(O)C(C)(C)C)[C@@H]1Cc4ccc(O)c5c4[C@@]3(CCN1CC1CC1)[C@H]2O5,31.6 µM (active)
23,CC(=O)[C@H]1CC[C@H]2[C@@H]3CC[C@H]4C[C@H](O)CC[C@]4(C)[C@H]3C(=O)C[C@]12C,inactive
24,C=C1CC[C@@]2(O)[C@H]3Cc4ccc(O)c5c4[C@@]2(CCN3CC2CC2)[C@H]1O5,inactive
25,CC(CCc1ccccc1)NC(C)C(O)c1ccc(O)cc1 (centres undefined),inactive
26,CCCN1CCC[C@@H]2Cc3[nH]ncc3C[C@H]21,inactive
27,CC[N+](CC)(CC)CC,inactive
28,CC(C)=CCOc1c2occc2cc2ccc(=O)oc12,inactive
29,Clc1cccc(N2CCNCC2)c1,inactive
